Source: PubChem BioAssay (National Center for Advancing Translational Sciences (NCATS))
G9a inh: inhibitors of human histone lysine methyltransferase G9a | 350,000 compounds, 8.8% hits | G9a H3K9 monomethylation, AlphaScreen, 2 h | Q96KQ7 | Potency, µM (series often up to 102 µM), without a hit: top-dose activity, negative = inhibition, actives largely listed as inhibitors; further: on the % scale 0 is the no-effect control and ±100 the full control effect; nearly all actives have a fitted effect of over 75% in size
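Using a bead-based AlphaScreen, monomethylated H3K9 product from 2 h room-temperature reactions (G9a 20 nM, peptide 500 nM, SAM 20 uM) was detected with 0.5 ug/mL rabbit anti-H3K9me1 antibody.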
Sfp PPTase inh: inhibitors of Bacillus subtilis Sfp phosphopantetheinyl transferase; Q9F4F7; Biochemical Sfp PPTase activity, qHTS; Potency, µM, inactives show largest response in the series, negative = inhibition, hits mostly inhibitors; 310,000 compounds, 3.5% hits; AID 1490;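 further: the enzyme is Sfp with the accession as filed and its product quenches rhodamine fluorescence; 0% = enzyme reaction without inhibitor and -100% = no enzyme wells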
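Step 1, compound plus 15 nM Sfp-PPTase, 15 min, room temperature. Step 2, add rhodamine-CoA (5 uM) and BHQ-2-YbbR (12.5 uM). Step 3, read 525/598 nm fluorescence at 0 and 30 min.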
BAZ2B block: inhibitors of human BAZ2B bromodomain; Q9UIF8; AlphaScreen BAZ2B-H3K14Ac peptide displacement; Potency, µM (top dose mostly 114 µM), for the others: at the highest dose activity change, negative = inhibition, actives largely listed as inhibitors; 360,000 compounds, 4.4% hits; AID 504333; further: on the % scale 0 is the no-effect control and ±100 the full control effect; nearly all actives have a fitted effect of over 60% in size
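Inhibition is scored as reduced AlphaScreen emission. The BAZ2B/b-H3(5-23)K14Ac complex (50 nM each) in PBS pH 7.4, 0.01% Tween-20 meets compound (up to 110 uM) for 30 min at RT before bead addition.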
JMJD2A Tudor: inhibitors of human JMJD2A Tudor domain; O75164; AlphaScreen JMJD2A-Tudor / H3K4me3 peptide binding; Potency, µM (highest dose often 114 µM), without a hit: at the highest dose activity change, negative = inhibition, hits mostly inhibitors; 390,000 compounds, 4.4% hits; AID 504339; further: on the % scale 0 is the no-effect control and ±100 the full control effect; nearly all actives have a fitted effect of over 50% in size
HP1b binding inh: blocks HP1-beta chromodomain binding to methylated histone tails. 390,000 compounds, 0.56% hits. Potency, µM (highest dose often 114 µM), without a hit: at the top dose activity change, negative = inhibition, actives largely listed as inhibitors. P83916. AlphaScreen HP1-beta / biotin-H3K9me3 peptide binding; further: nearly all actives have a fitted effect of over 70% in size
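AlphaScreen: HP1-beta (50 nM) preformed 30 min with biotin-H3(1-18)K9me3 peptide (50 nM) in PBS pH 7.4, 0.01% Tween-20. Compound added for 30 min at RT, then streptavidin donor/nickel chelate acceptor beads (10 ug/mL) for 30 min.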
PLK1 PBD block: inhibitors of human PLK1 polo-box domain binding | P53350 | Plk1 PBD binding of FITC phosphopeptide, fluorescence polarization | Potency, µM, without a hit: max response, negative = inhibition, most hits filed as inhibitors | 360,000 compounds, 2.8% hits | AID 720504; further: series mostly up to about 57 µM; on the % scale 0 is the no-effect control and ±100 the full control effect; nearly all actives have a fitted effect of over 65% in size
An asterisk follows results filed as active; i = inactive; u = inconclusive; x = not tested or not shown; [ ] = remark or other dose. Only some compounds are listed: those with a hit (about 12% of all), similar ones and a draw of the others. The call rests on the fitted dose curve; in most records, active means well fitted curve in the direction sought with a large enough effect; inconclusive means small, poorly fitted or top-dose-only effect, or another doubt; inactive means no such curve, though single readings can be large; an effect the other way counts as inactive or inconclusive. Potency means the concentration at half of the fitted maximal effect.

SMILES	G9a inh	Sfp PPTase inh	BAZ2B block	JMJD2A Tudor	HP1b binding inh	PLK1 PBD block
NC(=S)NN=C1c2ccccc2-c2c(F)c(F)c(F)c(F)c21	x	x	x	u	u	8.4µM*
COc1ccc(OC)c(/C=C2\N=C(c3ccccc3)OC2=O)c1	11%[0.501 µM]	14%	2%	3%	37%	12µM*
Cc1ccc(-n2c(-c3ccccc3)n[nH]c2=S)cc1	0.89µM*	79µM*	u	2.2µM*	-23%	u
COc1cc(/C=N/Nc2ccc3ccccc3c2)ccc1OC(=O)c1ccco1	7.9µM*	-11%	-35%	-15%	17%	u
Cc1cc(SCC(=O)NC(=O)NCc2ccco2)nc2ccccc12	u	25µM*	-11%	-18%	24%	u
O=C(CC(Nc1ccc(F)cc1)c1ccccc1)c1ccccc1 (stereo unspecified)	-10%	4%	-4%	-5%	38%	-25%
Cc1cccc(C)c1NC(=O)CN1C(=O)c2cccc3cccc1c23	3%[59 µM]	x	2%	-7%	12%	x
COc1ccccc1CNc1cc(-c2ccccc2OC)ncn1	-7%[0.501 µM]	-12%	x	x	x	x
CCN(CC)S(=O)(=O)c1ccc2c(c1)N(CC(=O)N1CCN(c3ccc(OC)cc3)CC1)C(=O)CO2	-47%[59 µM]	x	-19%	-26%	1%	x
Cc1ccc2nc(Nc3nc(-c4ccccc4)cc(=O)[nH]3)nc(C)c2c1	14%	15%	-2%	-16%	28%	-4%
Oc1cccc(CN2CCOCC2)c1O	x	x	x	10µM*	71µM*	0%
Cn1c(-c2ccccc2)cnc1NCc1ccccc1O	10µM*	x	50µM*	28µM*	u	x
CCN1C(=O)C(NC(C)=O)c2cc(OC)ccc21 (stereo unspecified)	50µM*	-17%	2%	3%	48%	-1%
c1ccc(CCc2cn(C[C@H]3CC[C@@H]([C@@H]4CC[C@H](Cn5cc(CCc6ccccc6)nn5)O4)O3)nn2)cc1	x	-3%	4%	u	18%	27µM*
CSc1nc2ccc(NC(=O)c3ccc(=O)[nH]c3)cc2s1	50µM*	2%	-1%	-4%	-1%	-12%
OC1CCN(Cc2ccc(OCc3ccccc3)cc2)CC1	-10%[0.501 µM]	13%	7%	-16%	13%	-14%
COc1cc(C(=O)NC(c2ccc(Cl)cc2)c2cc(Cl)c3cccnc3c2O)cc(OC)c1OC (stereo unspecified)	22%[59 µM]	x	3%	-17%	65%	x
O=c1nc2n(c3ncccc13)CCCCC2	1%	3%	-1%	-8%	21%	1%
O=C1Nc2cc(C(=O)NCCCN3CCCC3)ccc2S/C1=C/c1cccc(Cl)c1	x	x	x	x	x	-10%
Cc1ccc(C(=O)c2oc3ccccc3c2NC(=O)c2cc(-c3ccccc3)on2)cc1	5%[59 µM]	x	-2%	2%	56%	x
Cc1ccc(NC(=O)Nc2c(C)n(C)n(-c3ccccc3)c2=O)cc1C	-23%	5%	-16%	14µM*	u	21µM*
CCN(c1ccccc1)S(=O)(=O)c1ccc2c(c1)C(C)(C)C(=O)N2C	x	-7%	3%	-21%	14%	-2%
NS(=O)(=O)c1ccc(NC(=O)c2c(F)cccc2Cl)cc1	6%	6%	-3%	-3%	36%	0%
CCOc1ccc(-c2ccc(SCc3ccccn3)nn2)cc1	2%	14%	-2%	-9%	27%	4%
O=C1c2ccccc2C(=O)N1CCC#C/C=C1\c2ccccc2C(=O)N1c1ccccc1	x	x	x	x	x	-3%
SMILES	G9a inh	Sfp PPTase inh	BAZ2B block	JMJD2A Tudor	HP1b binding inh	PLK1 PBD block
O=C(Cn1c(=O)n(Cc2ccc(F)cc2)c(=O)c2sc3ccccc3c21)Nc1ccc(F)cc1F	0%[59 µM]	x	3%	-9%	31%	x
N#CC1=C(N)N=C(SCc2ccccc2)C(C(N)=O)C12CCCCC2 (stereo unspecified)	47%[12.7 µM]	-29%	u	-26%	11%	-3%
Cc1c(NN=C(C#N)C#N)c(=O)n(-c2ccccc2)n1C	10µM*	-76%	-34%	-5%	27%	-14%
Cc1cccc(Cl)c1NC(=S)NN	3.5µM*	-1%	-3%	-18%	37%	0%
Cc1ccc2c(c1)N(C(=O)N1CCC(C(=O)Nc3cccc(F)c3)CC1)CCO2	-31%[59 µM]	x	-7%	-21%	22%	x
CC(C)(C)C1CCc2c(sc(NC(=O)CCC(=O)O)c2C(=O)Nc2ccccc2C(F)(F)F)C1 (stereo unspecified)	u	x	50µM*	56µM*	-17%	x
S=c1[nH]nc(-c2ccco2)n1-c1ccc(Br)cc1	x	x	x	25µM*	u	-16%
CC1CC1c1ccc(/C=C(\C#N)C(=O)Nc2cc(Cl)ccc2Cl)o1 (stereo unspecified)	u	-5%	0%	-12%	19%	3%
CC1CC(C)CN(C(=O)COC(=O)Cc2ccc(Cl)cc2)C1 (stereo unspecified)	-5%[2.33 µM]	5%	-3%	2%	24%	-3%
COCCOC(=O)c1c(NC(=O)CSc2cccc[n+]2[O-])sc(C(N)=O)c1C	2.5µM*	11%	u	-17%	32%	-6%
COc1cc(NCCCCC(C)N)c2nccc(C)c2c1 (stereo unspecified)	x	x	x	x	x	-3%
Cc1nnc(N/N=C/c2ccc(-c3ccccc3F)o2)n1N	40µM*	45µM*	-1%	-23%	4%	-16%
COC(=O)c1ccccc1NC(=O)NCCc1c(C)nn(C)c1C	11%[59 µM]	x	-14%	-11%	24%	x
COCc1cc(C)nc(SCC(=O)Nc2ccccc2C)c1C#N	-1%	4%	-5%	-28%[11.4 µM]	u	3µM*
Cc1c(C(=O)N2CCN(c3ccccc3)CC2)oc2c1C(=O)CC(C)(C)C2	16%	20%	-25%	-10%	19%	3%
CSc1nc2ccc(NC(=O)c3ccc(F)c(F)c3)cc2s1	9%	9%	-4%	-1%	34%	-3%
O=C(CSc1ccc2nnc(-c3cccnc3)n2n1)NCc1ccc2c(c1)OCO2	u	u	-6%	56µM*	33%	-23%
S=c1[nH]nc(Cc2noc3ccccc23)n1-c1ccc(Cl)cc1	1.4µM*	-8%	-13%	u	0%	-23%
COc1ccc(C2c3[nH]c4ccccc4c3CCN2Cc2cccn2-c2ncccn2)cc1C (stereo unspecified)	18%[0.501 µM]	56µM*	35µM*	u	u	-6%
Cc1cc(C)n(-c2nc(C)c(C)c(=O)n2CC(=O)Nc2ccc([N+](=O)[O-])cc2)n1	u	x	-15%	-27%	12%	x
COc1ccc(S(=O)(=O)n2nc(C)c(S(=O)(=O)N3CCCCCC3)c2C)cc1C	-3%[59 µM]	x	u	u	8%[57 µM]	x
CCOc1ccc2[nH]c(=O)c(CN(Cc3nnnn3Cc3ccco3)C3CCCCC3)cc2c1	u	4µM*	45µM*	-27%	2%	-15%
